Test [1] has as its target Tyrosine-protein kinase SYK (Homo sapiens) (UniProt P43405). To be noted: at 10 µM.
For test [2], the target named is T1, Mitogen-activated protein kinase kinase kinase 7 (Homo sapiens) (UniProt O43318).
T1 sequence (whole entry): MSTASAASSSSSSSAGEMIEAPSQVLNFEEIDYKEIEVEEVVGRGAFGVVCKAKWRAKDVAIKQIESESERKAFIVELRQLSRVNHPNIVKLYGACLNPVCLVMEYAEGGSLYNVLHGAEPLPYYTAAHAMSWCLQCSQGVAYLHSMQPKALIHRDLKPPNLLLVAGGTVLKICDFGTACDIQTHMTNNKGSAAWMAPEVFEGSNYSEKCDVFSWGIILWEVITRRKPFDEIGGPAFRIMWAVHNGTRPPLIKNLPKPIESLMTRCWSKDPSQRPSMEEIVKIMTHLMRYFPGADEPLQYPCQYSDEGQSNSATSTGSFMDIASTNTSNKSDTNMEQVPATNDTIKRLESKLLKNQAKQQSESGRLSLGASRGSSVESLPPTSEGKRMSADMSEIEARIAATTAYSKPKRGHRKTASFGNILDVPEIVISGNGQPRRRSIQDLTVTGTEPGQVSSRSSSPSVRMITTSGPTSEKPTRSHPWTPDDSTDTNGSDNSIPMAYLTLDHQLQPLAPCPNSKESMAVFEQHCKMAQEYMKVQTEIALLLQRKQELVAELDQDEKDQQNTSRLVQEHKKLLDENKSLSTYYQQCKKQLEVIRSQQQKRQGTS
To be noted: at 1 µM.

Test [3] has as its target T1, Mitogen-activated protein kinase kinase kinase 7 (Homo sapiens). To be noted: at 10 µM.
Test [4] concerns the target T2, Serine/threonine-protein kinase TAO1 (Homo sapiens) (UniProt Q7L7X3).
T2 sequence (whole entry): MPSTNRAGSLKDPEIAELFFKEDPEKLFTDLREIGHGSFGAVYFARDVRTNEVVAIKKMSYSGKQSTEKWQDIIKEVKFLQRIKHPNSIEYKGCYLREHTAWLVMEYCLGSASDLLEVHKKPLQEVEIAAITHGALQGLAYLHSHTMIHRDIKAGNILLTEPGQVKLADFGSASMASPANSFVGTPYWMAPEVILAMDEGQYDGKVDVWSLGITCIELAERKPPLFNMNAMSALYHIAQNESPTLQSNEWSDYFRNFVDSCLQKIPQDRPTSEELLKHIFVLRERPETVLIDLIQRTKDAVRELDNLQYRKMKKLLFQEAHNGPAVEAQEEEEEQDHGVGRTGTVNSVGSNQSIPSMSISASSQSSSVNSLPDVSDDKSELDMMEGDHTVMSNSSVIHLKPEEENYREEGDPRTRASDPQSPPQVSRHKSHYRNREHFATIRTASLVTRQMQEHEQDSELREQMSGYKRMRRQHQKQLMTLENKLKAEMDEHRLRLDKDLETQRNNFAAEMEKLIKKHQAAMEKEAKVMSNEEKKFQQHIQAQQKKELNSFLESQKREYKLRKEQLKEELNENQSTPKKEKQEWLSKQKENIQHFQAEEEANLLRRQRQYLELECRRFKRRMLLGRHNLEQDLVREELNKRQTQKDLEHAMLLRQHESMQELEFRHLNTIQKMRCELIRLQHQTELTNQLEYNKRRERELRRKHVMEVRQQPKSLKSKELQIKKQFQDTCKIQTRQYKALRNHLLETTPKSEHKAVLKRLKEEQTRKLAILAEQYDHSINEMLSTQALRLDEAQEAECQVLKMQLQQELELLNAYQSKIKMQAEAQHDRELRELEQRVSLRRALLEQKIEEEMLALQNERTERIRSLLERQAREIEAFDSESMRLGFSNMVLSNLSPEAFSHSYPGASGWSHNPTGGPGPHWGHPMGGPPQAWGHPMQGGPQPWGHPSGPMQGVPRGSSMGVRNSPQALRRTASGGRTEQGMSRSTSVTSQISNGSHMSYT
To be noted: at 1 µM.

In test [5] the target is T2, Serine/threonine-protein kinase TAO1 (Homo sapiens). Conditions: at 10 µM.
The target in test [6] is T3, Serine/threonine-protein kinase TAO2 (Homo sapiens) (UniProt Q9UL54).
T3 sequence (whole entry): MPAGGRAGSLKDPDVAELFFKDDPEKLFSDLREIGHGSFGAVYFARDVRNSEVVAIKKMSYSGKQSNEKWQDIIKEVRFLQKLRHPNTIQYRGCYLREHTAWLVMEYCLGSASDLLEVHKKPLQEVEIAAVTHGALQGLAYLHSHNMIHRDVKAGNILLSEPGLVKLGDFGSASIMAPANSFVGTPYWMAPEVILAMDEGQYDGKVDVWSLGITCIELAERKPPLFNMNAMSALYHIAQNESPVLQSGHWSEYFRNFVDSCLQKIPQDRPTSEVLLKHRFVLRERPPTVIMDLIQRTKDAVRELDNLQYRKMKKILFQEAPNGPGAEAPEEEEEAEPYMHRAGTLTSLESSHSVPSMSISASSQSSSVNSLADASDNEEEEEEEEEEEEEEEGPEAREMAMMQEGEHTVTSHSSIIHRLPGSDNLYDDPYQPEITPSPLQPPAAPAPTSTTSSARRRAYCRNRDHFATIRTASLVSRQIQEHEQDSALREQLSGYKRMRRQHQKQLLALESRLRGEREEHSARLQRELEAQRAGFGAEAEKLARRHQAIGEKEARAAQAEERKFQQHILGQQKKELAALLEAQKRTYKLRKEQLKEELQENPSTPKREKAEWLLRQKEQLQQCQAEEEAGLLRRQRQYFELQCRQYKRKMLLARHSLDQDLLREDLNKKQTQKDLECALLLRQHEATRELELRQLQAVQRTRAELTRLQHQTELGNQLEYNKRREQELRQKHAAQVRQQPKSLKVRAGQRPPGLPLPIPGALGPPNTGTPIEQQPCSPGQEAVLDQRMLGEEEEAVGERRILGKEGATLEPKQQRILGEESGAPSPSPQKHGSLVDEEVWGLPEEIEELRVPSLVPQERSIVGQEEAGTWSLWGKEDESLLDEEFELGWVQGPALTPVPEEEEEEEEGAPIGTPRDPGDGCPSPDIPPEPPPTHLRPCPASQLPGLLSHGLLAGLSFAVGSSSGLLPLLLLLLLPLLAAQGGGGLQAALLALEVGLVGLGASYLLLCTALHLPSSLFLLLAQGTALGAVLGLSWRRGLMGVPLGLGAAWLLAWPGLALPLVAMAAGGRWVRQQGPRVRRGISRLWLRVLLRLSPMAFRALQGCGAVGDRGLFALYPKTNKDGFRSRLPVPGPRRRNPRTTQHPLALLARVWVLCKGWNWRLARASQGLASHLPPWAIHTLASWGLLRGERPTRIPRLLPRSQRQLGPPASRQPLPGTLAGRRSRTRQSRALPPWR
To be noted: at 1 µM.

In test [7] the target is T3, Serine/threonine-protein kinase TAO2 (Homo sapiens). To be noted: at 10 µM.
The target of test [8] is T4, Serine/threonine-protein kinase TAO3 (Homo sapiens) (UniProt Q9H2K8).
T4 sequence (whole entry): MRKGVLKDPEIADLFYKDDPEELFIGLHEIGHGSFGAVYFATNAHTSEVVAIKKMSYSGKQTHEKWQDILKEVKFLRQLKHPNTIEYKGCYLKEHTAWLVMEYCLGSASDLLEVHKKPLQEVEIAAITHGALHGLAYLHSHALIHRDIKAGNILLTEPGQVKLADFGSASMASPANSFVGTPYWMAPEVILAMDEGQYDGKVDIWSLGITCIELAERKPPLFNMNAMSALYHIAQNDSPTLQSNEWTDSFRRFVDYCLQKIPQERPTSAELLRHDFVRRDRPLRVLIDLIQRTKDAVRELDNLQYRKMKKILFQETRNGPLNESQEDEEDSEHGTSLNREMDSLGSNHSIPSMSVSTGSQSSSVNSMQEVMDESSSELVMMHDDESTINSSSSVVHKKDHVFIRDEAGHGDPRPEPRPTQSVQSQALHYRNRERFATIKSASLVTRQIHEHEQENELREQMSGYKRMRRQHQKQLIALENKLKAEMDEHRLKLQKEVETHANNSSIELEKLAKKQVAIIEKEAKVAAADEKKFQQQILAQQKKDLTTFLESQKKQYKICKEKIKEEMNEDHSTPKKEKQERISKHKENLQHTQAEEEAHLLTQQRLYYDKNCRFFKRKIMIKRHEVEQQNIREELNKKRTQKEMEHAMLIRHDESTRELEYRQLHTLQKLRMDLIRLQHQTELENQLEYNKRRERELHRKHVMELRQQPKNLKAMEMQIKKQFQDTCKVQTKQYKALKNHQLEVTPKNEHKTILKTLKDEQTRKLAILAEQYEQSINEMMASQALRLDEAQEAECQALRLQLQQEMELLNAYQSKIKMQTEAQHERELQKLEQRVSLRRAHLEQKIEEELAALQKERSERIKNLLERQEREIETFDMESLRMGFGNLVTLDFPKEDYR
Conditions: at 1 µM.

Test [9] addresses T4, Serine/threonine-protein kinase TAO3 (Homo sapiens). Conditions: at 10 µM.
In test [10] the target is T5, Serine/threonine-protein kinase TBK1 (Homo sapiens) (UniProt Q9UHD2).
T5 sequence (whole entry): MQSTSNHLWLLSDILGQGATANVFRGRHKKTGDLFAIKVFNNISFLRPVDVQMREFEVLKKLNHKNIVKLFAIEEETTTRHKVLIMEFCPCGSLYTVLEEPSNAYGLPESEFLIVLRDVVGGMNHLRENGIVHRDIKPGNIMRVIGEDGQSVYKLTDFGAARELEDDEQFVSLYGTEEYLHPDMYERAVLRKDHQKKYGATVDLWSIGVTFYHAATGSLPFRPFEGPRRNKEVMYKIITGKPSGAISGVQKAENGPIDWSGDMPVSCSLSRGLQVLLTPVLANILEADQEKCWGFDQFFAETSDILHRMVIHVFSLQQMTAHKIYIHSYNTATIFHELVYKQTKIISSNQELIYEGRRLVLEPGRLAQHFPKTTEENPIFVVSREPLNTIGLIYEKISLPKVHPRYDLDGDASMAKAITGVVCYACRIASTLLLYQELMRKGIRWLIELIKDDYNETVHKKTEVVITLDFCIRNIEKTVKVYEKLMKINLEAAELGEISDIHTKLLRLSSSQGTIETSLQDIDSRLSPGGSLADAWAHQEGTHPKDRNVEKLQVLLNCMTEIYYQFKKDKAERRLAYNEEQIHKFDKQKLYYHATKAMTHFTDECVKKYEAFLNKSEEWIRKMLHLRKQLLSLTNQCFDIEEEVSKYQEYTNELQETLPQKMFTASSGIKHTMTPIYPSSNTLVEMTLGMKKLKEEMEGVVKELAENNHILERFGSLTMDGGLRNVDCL
To be noted: at 1 µM.

Consider `Oc1n[nH]c2nnc(-c3c(-c4ccccc4)nn4ccccc34)cc12`, for which the residual activity is 105% in test [1]; 87% in test [2]; 74% in test [3]; 83% in test [4]; 79% in test [5]; 98% in test [6]. For the same compound, the residual activity in test [7] turned out to be 96%; in test [8] it was 89%; in [9], 90%; in test [10] it was 67%.

For the origin of these results see ChEMBL document CHEMBL2218924, “A broad activity screen in support of a chemogenomic map for kinase signalling research and drug discovery” (Biochem J, 2013).
